Polio RdRp inh – inhibitors of poliovirus RNA polymerase binding and polymerization | poliovirus polymerase elongation, fluorescence polarization; active compounds read low | 150,000 compounds, 0.66% hits | P03300 | % elongation, % (compound at 16.7 µg/mL); in the data active means % elongation below about 90%
Mtb MenB inh – inhibitors of Mycobacterium tuberculosis MenB enzyme | MenB enzyme assay, absorbance read-out | P9WNP5 | inhibition, % (concentration not given with the values) | 100,000 compounds, 0.43% hits; in the data active means inhibition above about 21%, passing the limit was not always enough
Target sequence (P9WNP5 whole entry, looked up): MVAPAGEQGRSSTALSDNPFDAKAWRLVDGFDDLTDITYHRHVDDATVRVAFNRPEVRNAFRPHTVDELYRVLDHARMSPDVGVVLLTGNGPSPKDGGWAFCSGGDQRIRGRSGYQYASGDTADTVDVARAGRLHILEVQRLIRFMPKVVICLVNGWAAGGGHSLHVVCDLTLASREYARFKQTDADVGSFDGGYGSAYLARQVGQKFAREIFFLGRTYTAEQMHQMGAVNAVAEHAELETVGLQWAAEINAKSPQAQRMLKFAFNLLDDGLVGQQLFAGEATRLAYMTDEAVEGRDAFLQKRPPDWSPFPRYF
Mtb MbtI inh – inhibitors of Mycobacterium tuberculosis siderophore enzyme MbtI | purified MbtI enzyme, fluorescence intensity read-out | 100,000 compounds, 0.89% hits | P9WFX0 | inhibition, % (concentration not given with the values); in the data active means inhibition mostly above about 56%, no sharp cut-off; inactive means mostly below about 77%
Of the large screens only hits and unclear results are named; the others gave an inactive call. In the library only some 1.4% were active in any assay of this set; here they are far more common.

O=S1(=O)c2ccccc2-c2cc(Br)ccc21	none
Cc1cccc(C)c1NC(=O)CNC(=O)CSc1nnc(-c2cccnc2)n1Cc1ccco1	none
COc1ccc(N2C(=O)CC(N3CCCCC3C)C2=O)cc1 (stereo not given)	none
COCC(C)n1c(C)cc(/C=C(\C#N)C(=O)O)c1C (stereo not given)	none
CC(C)NC(=O)CC1OC(=O)c2ccccc21 (stereo not given)	none (no result: Polio RdRp inh, Mtb MenB inh)
COC(=O)c1sc(N)c(C(=O)OC)c1C	none
Clc1nsc2ccccc12	none (no result: Polio RdRp inh)
O=c1[nH]c2cc3c(cc2[nH]c1=O)OCCO3	none
Cc1sc(NC(=O)COc2ccc(C(C)(C)C)cc2)c(C(=O)OC(C)C)c1C	none (no result: Mtb MenB inh, Mtb MbtI inh)
Cc1ccc(Cl)cc1N1CCN(C(CC(=O)O)C(=O)c2ccc(F)cc2)CC1 (stereo not given)	Polio RdRp inh 70.0, Mtb MenB inh 30.7
C=Cc1ccc(C=C)cc1	Polio RdRp inh 64, Mtb MbtI inh 72
CCCN(Cc1nnc(-c2ccco2)o1)C(=O)c1cccnc1SCc1c(C)noc1C	Polio RdRp inh 89
Cc1ccc(Cl)cc1NC(=O)Cn1c(=O)c(CNc2ccccc2)cc2cc3c(cc21)OCCO3	none (no result: Mtb MenB inh, Mtb MbtI inh)
Cc1ccc(Nc2nc(C)cs2)cc1	none
Cc1ccc(C(=O)C2CCN(C(=O)Cc3ccccc3)CC2)cc1	none
Cc1cc(C)c(C#N)c(SCC(=O)Nc2ccccc2C#N)n1	none (no result: Mtb MenB inh, Mtb MbtI inh)
Oc1ccc(N=Cc2ccc(F)c(F)c2)cc1N=Cc1ccc(F)c(F)c1	none (no result: Mtb MenB inh)
CCc1cc(C(=O)O)n(C)n1	Mtb MenB inh 29
O=C(CCCn1c(=O)c2cccn2c2ccccc21)N1CCc2ccccc21	none
O=C(Cc1ccccc1)NN1C(=O)CSC1=S	none
CC(C)(C)C(=O)CSc1nc2ccccc2[nH]1	none
CC(C)Cc1cc(C(=O)Nc2sc3c(c2C#N)CCC3)no1	none
O=C1CSC(=S)N1Nc1ccccc1	Mtb MbtI inh 76
O=C(Nc1ccccc1)Nc1c2c(nc3c1CCC3)CCCC2	none
Cc1cc(NS(=O)(=O)c2ccc(NC(=S)NCc3ccccc3)cc2)no1	none
CC(O)c1cccc(NC(=O)C2C3C=CC(C3)C2C(=O)O)c1 (stereo not given)	none
CCCNC(=O)c1cnn2c(C)cc(C)nc12	none (no result: Mtb MbtI inh)
O=C1NN(c2ccccc2)C(=O)/C1=C/c1ccc(Br)cc1	Mtb MenB inh 79.4 (no result: Mtb MbtI inh)
S=c1[nH]nc(CCn2c3ccccc3c3ccccc32)n1-c1ccccc1	none
CC(O)CNCc1ccc(-c2ccccc2)o1 (stereo not given)	none
Nn1cc(-c2ccccc2)nc1SCC(=O)c1ccc(Cl)s1	none
COc1ccc(-n2c(N)c(C(=O)NCCN3CCOCC3)c3nc4ccccc4nc32)cc1OC	none
CCCn1c(=O)c2ccccc2n2c(=S)[nH]nc12	Mtb MbtI inh 75
O=C1c2ccccc2C(=O)N1SSN1C(=O)c2ccccc2C1=O	Polio RdRp inh 85.0
COC(=O)c1c(-c2cccs2)csc1NC(=O)COc1ccccc1	Polio RdRp inh 66 (no result: Mtb MenB inh, Mtb MbtI inh)
Cc1cccc2cc(CN(Cc3ccco3)C(=O)c3ccccc3)c(=O)[nH]c12	none
Cc1ccc2oc(Nc3nc(-c4ccccc4)cc(=O)[nH]3)nc2c1	none
O=C(CSC1=NCCc2ccccc21)c1ccc(-c2ccccc2)cc1	Polio RdRp inh 83
CCCCn1c(=O)[nH][nH]c1=S	Mtb MbtI inh 78
O=c1c2ccccc2n2c(=O)[nH]nc2n1Cc1ccc(F)cc1	none
COc1ccc(Nc2[nH]nc(NC(=O)CC3CC4CCC3C4)c2C#N)cc1 (stereo not given)	none
Cc1sc2nc(SCC(=O)c3ccc(O)c(O)c3)[nH]c(=O)c2c1C	none
CSc1ccccc1C(=O)O	none (no result: Mtb MenB inh)
O=C(CC1SC(=O)N(c2ccccc2)C1=O)Nc1ccccc1 (stereo not given)	none
NC(=O)Cc1nc2ccccc2[nH]1	none (no result: Mtb MenB inh)
Cc1ccc(OCCNC(=O)c2sc(C)nc2C)cc1	none
CSC(=S)N(c1ccccc1)c1ccccc1	none (no result: Mtb MenB inh)
Nc1cccc(Cl)c1O	Mtb MbtI inh 57.0
CCS(=O)(=O)C1=NSC2=NC(=O)/C(=C\c3ccco3)C(=N)N21	Polio RdRp inh 72.0
CNC(=O)c1sc(CN2C(=O)c3ccccc3S2(=O)=O)nc1C	Polio RdRp inh 65, Mtb MbtI inh 92
COC(=O)C(O)(c1cc(C)n(CC(C)C)c1C)C(F)(F)F (stereo not given)	none
Cc1ccc(NC(=O)COc2ccccc2C(N)=O)cc1F	none
NC(=S)N/N=C(/C(=O)c1ccccn1)c1ccccn1	Polio RdRp inh 74, Mtb MbtI inh 91
COc1ccccc1C(C)NC(=O)c1ccc(=O)[nH]c1 (stereo not given)	none
COC(=O)C(N)C12CC3CC(CC(C3)C1)C2 (stereo not given)	none
Cc1cc(C)nc(SCC(N)=O)n1	Mtb MenB inh 46.0
O=C(CCN1C(=O)C2CC=CCC2C1=O)Nc1cc(C(F)(F)F)ccc1-n1cncn1 (stereo not given)	none
CCSC1=C(C#N)C(=O)NC(c2ccc(O)cc2)S1 (stereo not given)	none
Cc1ccc(Cl)cc1N1CCN(C(c2ccc(F)cc2)c2nnc(-c3ccccc3)o2)CC1 (stereo not given)	none (no result: Mtb MenB inh, Mtb MbtI inh)
O=C(O)/C=C1\OC(=O)c2ccccc21	none
O=C1CNC(=O)N1Cc1ccc(F)cc1	Mtb MenB inh 34
O=C(O)C1C2C=CC(C2)C1C(=O)Nc1cccc(Br)c1 (stereo not given)	Mtb MenB inh 26
CC12C=CC(O1)C1C(=O)N(c3ccccc3Cl)C(=O)C12 (stereo not given)	Mtb MbtI inh 66 (no result: Mtb MenB inh)
O=C(Nc1cccc(C(=O)N2CCN(C(=O)c3ccco3)CC2)c1)c1ccccc1	none
O=C1C2CCc3[nH]c4ccccc4c3C2C(=O)N1Cc1ccccc1 (stereo not given)	none
O=C(NCCc1nc2ccccc2[nH]1)c1cccs1	none (no result: Mtb MbtI inh)
CCN(CC)c1ncnc2sc(C)c(C)c12	none (no result: Mtb MenB inh)
CCN(CC)Cn1c(=S)oc2ccc(Cl)cc21	Mtb MbtI inh 64.4
COC(=O)c1sc(N)c(C(=O)OC)c1CN1C(=O)c2ccccc2S1(=O)=O	none
Cn1c(C2CC2)n[nH]c1=S	none
O=C(CSc1nnc(-c2cccs2)o1)c1ccc[nH]1	none
CC1=CC(C)(C)N=C(Nc2nc(C)c3cc(C)cc(C)c3n2)N1	Polio RdRp inh 76.0 (no result: Mtb MbtI inh)
COC(=O)c1ccc(NC(=O)CSc2nc3ccc(OC)cc3[nH]2)cc1	none (no result: Mtb MenB inh, Mtb MbtI inh)
COc1ccc2nc(SCC(=O)c3ccc(O)c(O)c3)[nH]c2c1	Mtb MbtI inh 70
Clc1nc2c(Cl)cccc2s1	Mtb MbtI inh 58.7
CC(C)c1ccc(S(=O)(=O)/N=C2/C=C(Sc3ncn[nH]3)C(=O)c3ccccc32)cc1	Polio RdRp inh 66
CCN(CC)N1CCN(S(=O)(=O)c2ccc(S(=O)(=O)c3ncccn3)cc2)CC1	none
N/C(=N\O)c1ccccn1	none
CCn1cc2c(n1)-c1c(oc(C(=O)NCc3cccnc3)c1C)CC2	none
Cc1ccc(-c2c(CN3CCN(c4cccc(C(F)(F)F)c4)CC3)csc2C)cc1	Polio RdRp inh 89 (no result: Mtb MenB inh, Mtb MbtI inh)
O=S(=O)(NN=Cc1cn(-c2ccccc2)nc1-c1ccco1)c1ccc(Cl)cc1	Mtb MbtI inh 90
CC1(C)Cc2c(C#N)c(N)sc(=S)c2CO1	none
CCCN(CC1CC1)C(=S)Nc1ccc(OCC)cc1	none (no result: Mtb MbtI inh)
O=c1c2ccccc2[nH]c(=S)n1-c1ccccc1	none
